The values below come from PubChem BioAssay AID440 (NMMLSC, 2006).

In all, about 24,000 compounds went through this assay and about 180 (0.75%) were called active. The sample as a whole holds a higher share of actives than the screen did. A number with no mark means an inactive call. Cut-off read from the data, not from the text of the source: active = inhibition above about 30%; inconclusive = no clear call, values can overlap the other calls; inactive = below that.

fMet-Leu-Phe receptor (Homo sapiens), sequence (P21462 whole entry, looked up): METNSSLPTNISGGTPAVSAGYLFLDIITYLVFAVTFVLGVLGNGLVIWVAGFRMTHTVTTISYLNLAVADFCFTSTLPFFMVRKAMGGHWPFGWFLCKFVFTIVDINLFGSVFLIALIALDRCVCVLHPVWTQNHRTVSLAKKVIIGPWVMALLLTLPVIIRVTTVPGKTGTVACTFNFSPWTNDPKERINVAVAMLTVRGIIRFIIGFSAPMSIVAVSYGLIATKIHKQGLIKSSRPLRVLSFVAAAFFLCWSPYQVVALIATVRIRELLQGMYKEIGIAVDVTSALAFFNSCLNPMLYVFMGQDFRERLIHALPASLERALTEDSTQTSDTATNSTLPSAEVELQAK

The test concerns the target fMet-Leu-Phe receptor (Homo sapiens) (UniProt P21462). As to the kind of experiment: small molecules displacing FPR fluorescent ligand – cell-based, FPRL1 counter-screen, flow cytometry, primary screen (AID 440).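 Note: 0% = buffer wells and 100% = receptor blocker peptide wells.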 Particulars: FPR-expressing cells, fluorescent ligand binding, active compounds read high, concentration not given here.
In general, inhibition refers to the relative decrease from the control value, in per cent. In the case of `CCOc1ccc(N(CC(=O)OC)S(=O)(=O)c2c(C)noc2C)cc1`, the inhibition was -18.8%. Take `CCC(C)(C(=O)NC1CCCC1)N(C(=O)CNC(C)=O)c1ccc(C)cc1` (stereo unspecified): the inhibition is 5.8%.

For the molecule `O=C(O)Cc1ccc(NC(=O)C2CCCCC2C(=O)O)cc1` (stereo unspecified), the inhibition was -9.4%. For `O=C1c2ccncc2C(=O)N1C1CCCCC1` the value was 0.9%; for `CCOc1cc2c(cc1OCC)C(C(=O)O)C(c1ccc(OC)c(O)c1)N(C)C2=O` (stereo unspecified), 12.3%; for `Cc1noc(C)c1S(=O)(=O)N(CC(=O)Nc1ccc2c(c1)OCCO2)c1ccc(C(C)C)cc1`, 0.9%. Consider `O=C(Cn1c(=O)n(Cc2ccco2)c(=O)c2ccccc21)NCC1CCCO1` (stereo unspecified), for which the inhibition is 5.8%.

With `CCCC(=O)Nc1nnc(CC(=O)OCC)s1`, the inhibition was 9.1%. For `Cc1nc(CNS(=O)(=O)c2cccnc2)cs1`, the inhibition was 1.9%. The same measure for `O=c1c(-c2ccc3c(c2)OCCO3)c(C(F)(F)F)oc2cc(O)cc(O)c12`: -6.7%; for `Cc1cc(C)c(C#N)c(SCc2[nH]nc3c2C(c2ccccc2)C(C#N)=C(N)O3)n1` (stereo unspecified): -6.4%. The same measure for `CCCOC(=O)Nc1sc2c(c1C(=O)OCC)CCC2`: -12.7%; for `Cc1cccn2c(=O)c3cc(C(=O)NCc4ccccn4)n(C)c3nc12`: -5.1%; for `O=C(Nc1nccs1)C1CCCN1S(=O)(=O)c1cccc2cccnc12` (stereo unspecified): -4.6%. The same measure for `Cc1nc2ccc(S(=O)(=O)NCC(=O)NCCN3CCCCC3C)cc2s1` (stereo unspecified): -4.2%. For `COc1ccc(CCNC(=O)C2CCN(c3nn4c(=O)cc(C)nc4s3)CC2)cc1OC`, the inhibition is -2.7%. For `COC(=O)c1c(-c2ccc(C)cc2)csc1N` the value was 7%; for `O=C(Nc1ccccc1)N(Cc1cccnc1)Cc1ccco1`, 4.3%; for `CN(C)S(=O)(=O)c1ccc(Oc2ccc(S(=O)(=O)N(C)C)cc2)cc1`, -1.8%. For `CCOc1ccc(NC(=O)CCS(=O)(=O)c2cccc3nsnc23)cc1`, the inhibition was 7.6%.

For `COCCOC(=O)C1=C(C)NC(=O)CC1c1cc2c(cc1Br)OCO2` (stereo unspecified), the inhibition is -1.8%. The same measure for `O=C(O)[C@@H]1CCCN1c1ncnc2sc3c(c12)CCC3`: 8.1%; for `CCC(C)(NC(=O)c1ccccn1)C(=O)NC1CCCCC1` (stereo unspecified): 6.6%. Take `O=C(c1cccnc1NCc1ccccc1)N1CCOCC1`: the inhibition is -10.6%. For `O=C(O)Cc1ccc(-c2ccccc2)cc1` the value was 3.8%; for `O=C(c1ccccc1)c1cccn1CC(=O)N1CCN(c2ccc(F)cc2)CC1`, 0.2%.
